PubChem BioAssay
The source made the active and inactive calls. Unless noted, how the calls were made is not given here.

What was measured:
[1] = test system: Wnt5a (protein binding on small-molecule microarray); experiment: small molecules binding Wnt5a protein – biophysical, small-molecule microarray, 635/667 nm fluorescence, primary screen (AID 1142); conditions: 635 nm fluorescence, higher = more signal;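 further: fluorescence read at 667 nm with signal to noise per printed feature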
[2] = ATP-based viability of Huh7 replicon cells – cell-based, CellTiter-Glo luminescence, basal, 48 h, cytotoxicity control for HCV replication inhibitor project, primary screen (AID 1143); conditions: higher = more signal, called active from +8 up or from −8 down;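 further: Huh7 hepatoma cells carrying a hepatitis C replication reporter with no stimulus; test concentration not given here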
[3] = Pseudomonas biofilm growth suppression – PAO1 strain, BacTiter-Glo luminescence, LB-PBS, primary screen (AID 1144); conditions: P. aeruginosa PAO1 biofilm, 12 h, higher = more signal
[4] = basal CRE-LacZ reporter activity in PC12 – cell-based, unstimulated, primary screen (AID 1145); conditions: no forskolin, luminescence, 4.5 h, higher = more signal, called active from +8 up or from −8 down
[5] = forskolin-driven CRE-LacZ activity in PC12 – cell-based, CRE-LacZ reporter, forskolin-stimulated, primary screen (AID 1146); conditions: luminescence, 4.5 h, higher = more signal, called active from +8 up or from −8 down;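 further: PC12 cells with 6xCRE LacZ reporter stimulated by forskolin 10 µM; beta-galactosidase reporter signal reflecting CREB driven transcription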
[6] = target: Streptavidin (Streptomyces avidinii) (UniProt P22629); experiment: compounds binding control protein streptavidin – biophysical, small-molecule microarray, 635/667 nm fluorescence, artefact control for SMM compound annotation, primary screen (AID 1147); conditions: higher = more signal;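 further: signal reflects streptavidin binding to arrayed compounds as a control protein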
Chain of Streptavidin (Streptomyces avidinii) (P22629 whole entry, looked up): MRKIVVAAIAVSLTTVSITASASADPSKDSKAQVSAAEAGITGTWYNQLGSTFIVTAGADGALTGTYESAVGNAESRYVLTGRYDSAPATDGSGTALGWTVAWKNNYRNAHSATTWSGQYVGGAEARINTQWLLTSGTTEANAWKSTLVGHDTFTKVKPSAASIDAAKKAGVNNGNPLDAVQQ

[7] = probe aInhba binding on compound microarray – biochemical, small-molecule microarray, 635/667 nm fluorescence, primary screen (AID 1148); conditions: higher = more signal;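 further: score merges 667nm spot fluorescence with signal-to-noise for antibody binding to printed compounds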
Torsin-1A (Homo sapiens) [8] = target: Torsin-1A (Homo sapiens) (UniProt O14656); experiment: TOR1A wild-type binding on microarray – cell lysate, small-molecule microarray, lysate, 635/667 nm, primary screen (AID 1149); conditions: COS7 hTOR1A-WT lysate, 635 nm fluorescence, higher = more signal
Chain of Torsin-1A (Homo sapiens) (O14656 whole entry, looked up): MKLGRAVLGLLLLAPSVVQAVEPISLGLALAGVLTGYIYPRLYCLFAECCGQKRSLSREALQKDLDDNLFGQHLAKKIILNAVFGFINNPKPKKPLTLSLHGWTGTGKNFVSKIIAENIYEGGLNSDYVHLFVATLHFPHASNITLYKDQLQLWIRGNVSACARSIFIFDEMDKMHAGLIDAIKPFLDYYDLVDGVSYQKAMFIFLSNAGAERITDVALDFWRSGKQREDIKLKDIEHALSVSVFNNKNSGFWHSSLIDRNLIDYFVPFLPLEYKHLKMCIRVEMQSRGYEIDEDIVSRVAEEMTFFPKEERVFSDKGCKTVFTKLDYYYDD

Torsin-1A (Homo sapiens) [9] = target: Torsin-1A (Homo sapiens) (UniProt O14656); experiment: torsin A mutant lysate binding on microarrays – cell lysate, small-molecule microarray, COS7 lysate, 635/667 nm fluorescence, primary screen (AID 1150); conditions: COS7 hTOR1A mutant lysate, 635 nm fluorescence, higher = more signal;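 further: score pools 667 nm emission and signal to noise measuring lysate protein binding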
[10] = test system: Sonic hedgehog protein (Shh); experiment: Sonic hedgehog microarray binding compounds – biochemical, small-molecule microarray, 635/667 nm fluorescence, primary screen (AID 1151); conditions: 635 nm fluorescence, higher = more signal;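 further: Shh protein binding to compounds spotted on small-molecule microarray slides; score combines spot fluorescence intensity with signal-to-noise across triplicate slides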
[11] = optical density shifts of acrAB sulA E. coli – strain DRC41, OD650, 48 h, E. coli filamentation inducer project, primary screen (AID 1152); conditions: higher = more signal, called active from +8 up or from −8 down;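 further: E. coli MC1000 strain DRC41 lacking acrAB efflux pump and sulA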
[12] = probe aLefty1 binding on compound microarray – biochemical, small-molecule microarray, 635/667 nm fluorescence, primary screen (AID 1153); conditions: higher = more signal;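 further: score merges spot fluorescence with signal-to-noise ratio from the scanned slide images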
[13] = plasmodial surface anion channel blockers, osmotic lysis – cell-based, P. falciparum Indochina, OD700, 1 h, primary screen (AID 1154); conditions: P. falciparum Indochina infected RBC osmotic lysis, higher = more signal, called active from +8 up or from −8 down
[14] = plasmodial surface anion channel blockers, osmotic lysis – cell-based, P. falciparum Indochina, OD700, 2 h, primary screen (AID 1155);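 further: lysis reports solute entry through the parasite surface anion channel PSAC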; conditions: P. falciparum Indochina infected erythrocytes, higher = more signal, called active from +8 up or from −8 down
[15] = changes in parasitized red cell lysis, either direction – P. falciparum Indochina, OD700, 3 h, PSAC antagonist project, primary screen (AID 1156); conditions: P. falciparum-infected erythrocytes, osmotic lysis, higher = more signal, called active from +8 up or from −8 down
[16] = plasmodial surface anion channel blockers, osmotic lysis – cell-based, P. falciparum Indochina, OD700, 18 h, primary screen (AID 1157); conditions: P. falciparum Indochina infected erythrocytes, osmotic lysis OD700, 18 h; higher = more signal, called active from +8 up or from −8 down
[17] = S6 kinase pathway phospho-S6 level changes – cell-based, A549, cytoblot, luminescence, serum-stimulated, primary screen (AID 1158); conditions: 5 h, higher = more signal;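 further: serum-stimulated A549 lung adenocarcinoma cells; signal is phosphorylated S6 detected by cytoblot immunostaining with HRP secondary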
[18] = target: NADPH oxidase 2 (Homo sapiens) (UniProt P04839); experiment: compounds shifting NOX2 Amplex Red fluorescence – cell-based, HEK293-NOX2, PMA-stimulated, NOX inhibitor project, primary screen (AID 1159); conditions: 45 min, higher = more signal, called active from +8 up or from −8 down; further: test concentration not given here
Chain of NADPH oxidase 2 (Homo sapiens) (P04839 whole entry, looked up): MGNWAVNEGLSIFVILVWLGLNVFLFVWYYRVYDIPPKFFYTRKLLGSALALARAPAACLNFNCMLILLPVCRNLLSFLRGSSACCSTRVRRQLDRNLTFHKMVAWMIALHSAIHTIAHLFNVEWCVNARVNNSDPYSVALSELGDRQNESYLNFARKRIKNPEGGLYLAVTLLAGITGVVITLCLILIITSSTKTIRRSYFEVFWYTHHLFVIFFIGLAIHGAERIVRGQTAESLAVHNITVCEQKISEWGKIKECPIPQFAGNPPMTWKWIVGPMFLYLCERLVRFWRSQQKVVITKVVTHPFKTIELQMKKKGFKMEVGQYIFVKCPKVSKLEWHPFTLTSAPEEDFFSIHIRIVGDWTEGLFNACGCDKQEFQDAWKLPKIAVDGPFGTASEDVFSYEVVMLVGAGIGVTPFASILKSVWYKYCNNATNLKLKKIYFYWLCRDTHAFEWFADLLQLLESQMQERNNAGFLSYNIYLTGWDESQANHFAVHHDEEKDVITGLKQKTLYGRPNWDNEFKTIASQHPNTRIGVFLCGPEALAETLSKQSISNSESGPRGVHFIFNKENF

[19] = target: NADPH oxidase 4 (Homo sapiens) (UniProt Q9NPH5); experiment: compounds shifting NOX4 Amplex Red fluorescence – cell-based, HEK293-NOX4, tetracycline-induced, NOX inhibitor project, primary screen (AID 1160); conditions: HEK293-NOX4, Amplex Red H2O2 fluorescence, 45 min; higher = more signal, called active from +8 up or from −8 down
Chain of NADPH oxidase 4 (Homo sapiens) (Q9NPH5 whole entry, looked up): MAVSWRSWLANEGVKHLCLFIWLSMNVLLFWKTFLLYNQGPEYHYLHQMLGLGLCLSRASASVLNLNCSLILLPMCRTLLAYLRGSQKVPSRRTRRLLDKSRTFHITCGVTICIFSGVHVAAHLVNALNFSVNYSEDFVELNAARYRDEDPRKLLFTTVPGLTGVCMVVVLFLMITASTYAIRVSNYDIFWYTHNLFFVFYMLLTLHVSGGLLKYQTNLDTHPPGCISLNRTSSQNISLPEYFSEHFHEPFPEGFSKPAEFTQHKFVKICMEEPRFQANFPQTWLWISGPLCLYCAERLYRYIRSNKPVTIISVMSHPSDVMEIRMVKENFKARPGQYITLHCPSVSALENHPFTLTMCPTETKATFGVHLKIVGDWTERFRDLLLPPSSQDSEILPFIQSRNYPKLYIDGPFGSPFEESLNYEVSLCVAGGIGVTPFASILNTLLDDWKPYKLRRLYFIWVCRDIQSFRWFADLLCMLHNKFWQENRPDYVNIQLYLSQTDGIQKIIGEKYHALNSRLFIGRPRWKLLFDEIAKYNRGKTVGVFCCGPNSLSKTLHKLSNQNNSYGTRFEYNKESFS

[20] = target: NADPH oxidase 5 (Homo sapiens) (UniProt Q96PH1); experiment: compounds shifting NOX5 Amplex Red fluorescence – cell-based, HEK293-NOX5, NOX inhibitor project, primary screen (AID 1161); conditions: HEK293-NOX5, ionomycin, 45 min, higher = more signal
Chain of NADPH oxidase 5 (Homo sapiens) (Q96PH1 whole entry, looked up): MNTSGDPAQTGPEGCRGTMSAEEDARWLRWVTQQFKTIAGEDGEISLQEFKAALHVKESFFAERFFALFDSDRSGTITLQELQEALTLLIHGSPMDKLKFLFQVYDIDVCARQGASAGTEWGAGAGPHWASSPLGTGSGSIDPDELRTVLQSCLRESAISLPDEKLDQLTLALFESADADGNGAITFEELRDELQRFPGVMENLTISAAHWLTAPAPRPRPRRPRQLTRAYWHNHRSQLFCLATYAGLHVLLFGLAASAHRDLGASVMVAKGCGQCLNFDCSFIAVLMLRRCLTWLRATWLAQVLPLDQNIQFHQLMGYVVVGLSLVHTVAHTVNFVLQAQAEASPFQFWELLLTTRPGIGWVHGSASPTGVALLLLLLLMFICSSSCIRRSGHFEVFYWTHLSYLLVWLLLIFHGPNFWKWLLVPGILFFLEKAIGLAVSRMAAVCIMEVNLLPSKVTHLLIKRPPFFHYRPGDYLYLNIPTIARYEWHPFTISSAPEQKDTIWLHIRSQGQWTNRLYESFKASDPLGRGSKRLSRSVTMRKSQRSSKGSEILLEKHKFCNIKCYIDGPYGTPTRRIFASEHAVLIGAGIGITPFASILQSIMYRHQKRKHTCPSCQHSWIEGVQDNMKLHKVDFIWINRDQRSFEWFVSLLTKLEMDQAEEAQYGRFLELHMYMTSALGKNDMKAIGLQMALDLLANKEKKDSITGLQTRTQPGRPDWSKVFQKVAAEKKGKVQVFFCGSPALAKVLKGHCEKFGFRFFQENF

Structure (SMILES) | composite z-score [1] | z-score [2] | z-score [3] | z-score [4] | z-score [5] | composite z-score [6] | composite z-score [7] | composite z-score (Torsin-1A (Homo sapiens) [8]) | composite z-score (Torsin-1A (Homo sapiens) [9]) | composite z-score [10] | z-score [11] | composite z-score [12] | z-score [13] | z-score [14] | z-score [15] | z-score [16] | z-score [17] | z-score [18] | z-score [19] | z-score [20]
CC1CC/C=C\[C@H]2OC34C=CCN(CCN5CCOCC5)C(=O)[C@H]3N(C(C)CO)C(=O)[C@@H]4C2C(=O)O1 (stereo not given in full) | -0.409 | 0.181 (inactive) | 0.156 (inactive) | -0.0778 (inactive) | -0.0178 (inactive) | -1.16 | -0.0933 | -1.72 | -1.58 | 1.41 | -0.197 (inactive) | -0.147 | 0.77 (inactive) | -0.306 (inactive) | 0.753 (inactive) | 0.233 (inactive) | 0.0656 | 0.801 (inactive) | -0.323 (inactive) | 1.58
Cc1ccc(F)cc1S(=O)(=O)N[C@@H]1CCN(Cc2cccc3[nH]ccc23)C1 | 0.148 | -2.35 (inactive) | -0.0885 (inactive) | 1.13 (inactive) | -0.714 (inactive) | -0.0164 | 0.143 | 0.495 | 0.913 | 0.969 | -1.41 (inactive) | -0.007 | 1.27 (inactive) | 0.137 (inactive) | 0.0401 (inactive) | 0.451 (inactive) | -0.453 | 0.116 (inactive) | -0.746 (inactive) | -0.541
COCCOC(=O)N1C(=O)[C@@]2(c3cc(C#Cc4ccc(OC)cc4)ccc31)[C@H](C(=O)NC[C@H](O)c1ccccc1)[C@H]1C(=O)O[C@H](c3ccccc3)[C@H](c3ccccc3)N1[C@@H]2c1ccc(OCCO)cc1 | 0.76 | -5.48 (inactive) | -1.73 (inactive) | -1.42 (inactive) | -0.544 (inactive) | 0.277 | 0.0184 | 0.161 | 0.963 | 1.62 | 1.34 (inactive) | 0.179 | 5.02 (inactive) | 1.45 (inactive) | -0.191 (inactive) | 0.312 (inactive) | 2 | -0.756 (inactive) | -2.17 (inactive) | -2.61
C=CCC(OC(C)=O)[C@@H]1[C@@H](N(Cc2cccc3ccccc23)C(=O)c2cccc3ccccc23)c2cc(OCCCO)ccc2N1C(=O)c1ccc2ccccc2c1 (stereo not given in full) | -0.23 | -2.35 (inactive) | 0.311 (inactive) | -1.1 (inactive) | 1.03 (inactive) | -0.0629 | -0.0288 | 0.0265 | -0.252 | 0.49 | 0.0047 (inactive) | -0.333 | 0.529 (inactive) | -0.128 (inactive) | 1.41 (inactive) | 0.0897 (inactive) | 0.914 | -2.77 (inactive) | -1.09 (inactive) | -2.66
COc1cc2c(cc1O)C(c1ccc(CN3CCCC3)cc1)N(C)CC2 (stereo not given) | -0.0821 | -0.383 (inactive) | 0.374 (inactive) | -0.231 (inactive) | -0.0347 (inactive) | -0.317 | -0.237 | -0.508 | 0.081 | -0.0838 | 0.309 (inactive) | -0.446 | 0.0334 (inactive) | -0.0719 (inactive) | 0.247 (inactive) | 0.0339 (inactive) | -0.364 | -1.63 (inactive) | -1.46 (inactive) | -1.22
COC(=O)[C@@]1(Cc2ccc(F)cc2)[C@H]2c3cc(C(=O)N4CCCC4)n(C)c3C[C@H]2CN1C(=O)c1ccccc1 | 0.926 | -1.4 (inactive) | -0.666 (inactive) | 0.58 (inactive) | 0.736 (inactive) | 1.18 | 0.757 | 0.492 | 1.34 | -0.928 | -0.327 (inactive) | 0.603 | 2.59 (inactive) | 0.107 (inactive) | -0.105 (inactive) | 0.47 (inactive) | 0.305 | 0.282 (inactive) | -0.466 (inactive) | -0.565
CC(=O)NCCCC[C@@H]1NC(=O)[C@H]2C[C@@H](C(=O)NCCCCCNC(=O)CS)[C@@H](c3cccc(OCCO)c3)N2C1=O | -0.0417 | 0.321 (inactive) | -0.93 (inactive) | -0.13 (inactive) | 0.908 (inactive) | -0.155 | -0.128 | 0.498 | 0.092 | 1.74 | -0.486 (inactive) | -0.0573 | 1.85 (inactive) | 0.461 (inactive) | -0.369 (inactive) | 0.227 (inactive) | 0.0439 | 1.87 (inactive) | 0.825 (inactive) | 0.697
COc1ccc(C(O)C2C=CC3C(=O)N(c4ccccc4)C(=O)C3N2Nc2ccccc2)cc1 (stereo not given) | 0.256 | -0.0351 (inactive) | -0.0851 (inactive) | 0.426 (inactive) | -0.356 (inactive) | 0.571 | 0.105 | -0.109 | 0.692 | 0.393 | -1.04 (inactive) | 0.411 | 10.9 (active) | 2.15 (inactive) | 0.332 (inactive) | 1.27 (inactive) | -1.44 | -2.06 (inactive) | -3.23 (inactive) | -2.84
CC1(C)C(=O)C(c2ccccc2)=C2CN3C(=O)N(CCc4ccccc4)C(=O)C3(Cc3ccc(F)cc3)C=C21 (stereo not given) | 0.198 | -1.86 (inactive) | -0.425 (inactive) | 0.587 (inactive) | -0.0536 (inactive) | 0.326 | 0.349 | -0.448 | 0.0142 | -1.41 | -2.48 (inactive) | 0.595 | 2.94 (inactive) | 0.371 (inactive) | 1.8 (inactive) | 0.765 (inactive) | -0.16 | -0.952 (inactive) | -4.15 (inactive) | -3.9
